High-throughput results: PubChem, National Center for Advancing Translational Sciences (NCATS)
D3 antag: blocks the human D3 dopamine receptor | P35462 | D3R cells, DiscoveRx beta-arrestin luminescence, antagonist mode; stronger effect = lower value | 2.5% of 360,000 active | max response, negative = inhibition, %; in the data active means max response below about -50%; inconclusive means no clear call, values can overlap the other calls; further: on the % scale 0 is the no-effect control and ±100 the full control effect
Target sequence (P35462 whole entry, looked up): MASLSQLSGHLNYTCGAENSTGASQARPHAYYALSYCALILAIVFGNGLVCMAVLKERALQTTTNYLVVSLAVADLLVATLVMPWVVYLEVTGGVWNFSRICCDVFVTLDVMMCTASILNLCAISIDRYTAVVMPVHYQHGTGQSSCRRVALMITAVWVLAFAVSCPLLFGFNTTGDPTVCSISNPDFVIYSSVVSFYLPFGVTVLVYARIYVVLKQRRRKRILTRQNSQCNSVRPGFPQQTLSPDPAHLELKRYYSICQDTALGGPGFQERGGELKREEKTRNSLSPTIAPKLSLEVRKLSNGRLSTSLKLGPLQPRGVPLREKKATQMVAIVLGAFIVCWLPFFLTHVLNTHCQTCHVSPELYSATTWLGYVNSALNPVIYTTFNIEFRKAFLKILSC
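Cells plated overnight at 1500 cells/well, then exposed to library compounds with dopamine controls for 90 minutes at 37 degrees C. DiscoveRx reagent added for 30–60 minutes at room temperature; luminescence read, quantitative HTS format.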
ClpP mod: qHTS Assay for Activators of ClpP; ATP-dependent Clp protease proteolytic subunit (Bacillus subtilis (strain 168)), P80244; 1.9% of 340,000 active; purified B. subtilis ClpP, FRET peptide cleavage, 20 min; Potency, µM (doses to about 57.5 µM), without a hit: at the top dose activity change, negative = active; AID 651965, 2013; active means well fitted falling curve with a large enough effect; inconclusive means small, poorly fitted or top-dose-only effect; inactive means no such curve, though single readings can be large or run the other way; further: potency means the concentration at half of the fitted maximal effect; the source files actives as falling curves though it sought activators and does not explain the sign; nearly all actives have a fitted effect of over 65% in size
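Purified B. subtilis ClpP, 10 microg/mL final in Tris/HCl pH8 with KCl, BSA, glycerol and Tween-20, cleaved an Abz/nitrotyrosine-quenched decapeptide. Fluorescence (ex 320, em 430) was read at 0 and 20 min at room temperature. Delta was normalized to 5.8 microM ADEP and DMSO/no-enzyme controls.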
DT40 TDP1 no CPT: qHTS for Inhibitors of human tyrosyl-DNA phosphodiesterase 1 (TDP1): qHTS in cells in absence of CPT | DT40 Tdp1-/- hTDP1 cells, no CPT, ATP luminescence, 48 h | Potency, µM (series often up to 46.2 µM), inactives show top-dose activity change, negative = growth inhibition, actives largely listed as inhibitors | 15% of 420,000 active; further: potency means the concentration at half of the fitted maximal effect; on the % scale 0 is the no-effect control and ±100 the full control effect; nearly all actives have a fitted effect of over 55% in size
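Camptothecin absent (DMSO only). Human TDP1-complemented DT40 knockout cells, 400 cells/well, 37 °C for minimum 48 hr; ATP measured via CellTiter-Glo, 30 min dark incubation, luminescence.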
TDP1 cell CPT: growth inhibition of DT40 Tdp1-/-;hTDP1 cells with camptothecin (screen for TDP1 inhibitors). Potency, µM (titrated, usually from 46.2 µM), for the others: at the top dose activity change, negative = growth inhibition, actives largely listed as inhibitors. AID 686979. 12% of 420,000 active. chicken DT40 Tdp1-/-;hTDP1 cells + 20 nM CPT, ATP luminescence, 48 h; further: potency means the concentration at half of the fitted maximal effect; on the % scale 0 is the no-effect control and ±100 the full control effect; nearly all actives have a fitted effect of over 55% in size
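Cell growth measured by CellTiter-Glo luminescence after a minimum 48 h, 37 C compound exposure with 20 nM CPT in Tdp1-knockout DT40 cells stably expressing hTDP1, seeded 400/well; qHTS titration format.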
D3 ag: D3 dopamine receptor (human) agonism | AID 652048 | max activation, % | D3R DiscoveRx beta-arrestin cells, luminescence, 90 min | 0.58% of 410,000 active | P35462; in the data active means max activation above about 30%; further: 0% is about no effect
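Agonist-mode cell screen: cells plated at 1500/well and incubated overnight at 37 °C, then exposed to library compounds for 90 min at 37 °C. Detection reagent was added for 30–60 min at room temperature, and luminescence was read.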
IL1B secr inh: blocks inflammasome-driven IL-1 beta release; THP-1 LPS/ATP IL-1B secretion, AlphaLISA, 16 h; stronger effect = lower value; AID 743279; 4.7% of 360,000 active; activity change, % at 57.5 µM; in the data active means activity change below about -50%; inconclusive means mostly about -30% to -49%; further: on the % scale 0 is the no-effect control and ±100 the full control effect
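THP-1 cells pretreated 1 hr with compounds (up to 57.5 uM final), then stimulated with LPS (250 ng/mL final) plus ATP (1.25 mM final); secreted IL-1B measured by AlphaLISA after 16 hr, decreased signal indicating inhibition.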
Active calls of the source: *; ? = inconclusive; · = not tested or not shown; [ ] = remark or other dose. An excerpt weighted towards active compounds, which were near 21% of everything screened. Unless noted, the call rests on the fitted dose curve; in most records, active means well fitted inhibition curve with a large enough effect; inconclusive means small, poorly fitted or top-dose-only effect; inactive means flat fitted curve, though single readings scatter.

SMILES	D3 antag	ClpP mod	DT40 TDP1 no CPT	TDP1 cell CPT	D3 ag	IL1B secr inh
Cc1c(CCOC(=O)c2ccc(N3CCOCC3)c([N+](=O)[O-])c2)sc[n+]1CC#N	-29	·	2.6µM*	4.6µM*	-7	-102*
Cn1c(=O)c2c(nc(N3CCC(C(N)=O)CC3)n2CCSc2nc3ccccc3s2)n(C)c1=O	12	-15%	?	?	2	13
O=C(Nc1ccccc1OCc1ccccc1)c1ccccc1Br	4	-2%	-7%	-3%	4	-16
CCC1(CC)Cc2ccccc2-c2nc(NCCO)[nH]c(=O)c21	-6	6.3µM*	-4%	-4%	-7	9
COC(=O)c1sc(-c2cccs2)cc1NC(=O)/C=C/C(=O)O	-10	·	15µM*	?	4	-92*
COc1ccc(-n2nnnc2C2CCN(S(=O)(=O)c3ccc(F)cc3Cl)CC2)cc1	·	0%	16µM*	?	5	·
Cc1cc(C)c2oc(C(=O)NC3CCS(=O)(=O)C3)cc(=O)c2c1 (stereo not drawn)	0	-5%	18%	4%	2	0
CCOC(=O)Cc1c(C)c2c(C)nn(-c3ccccc3)c2oc1=O	-8	35µM*	?	-8%	-11	-6
CCOC(=O)[C@]12CCCC=C1N(Cc1ccccc1)C(=O)[C@H](CC(=O)N1CCCC1)C2	?	-3%	?	-17%	-9	5
O=C(NCc1cccs1)c1ccc(Cn2c(SCc3ccccc3)nc3cccnc32)cc1	·	4%	26µM*	?	-18	·
COc1ccc(-c2n[nH]c3c2C(c2ccccn2)N(C)C3=O)cc1 (stereo not drawn)	·	-8%	-4%	?	2	·
COc1ccc2[nH]c(C(=O)N3CCCN(Cc4ccc(F)cc4)CC3)cc2c1	-5	·	?	?	-15	-78*
O=C(Cc1ccc(S(=O)(=O)N2CCOCC2)s1)N1CCN(S(=O)(=O)c2ccc(Cl)cc2)CC1	5	1%	23µM*	23µM*	10	?
CN(C)CCCN(Cc1cc2cc3c(cc2[nH]c1=O)OCO3)C(=S)NCc1ccco1	1	·	-27%	9%	9	?
CS(=O)(=O)c1ccc2nc(NC(=O)c3ccccc3)sc2c1	-7	1%	?	-27%	4	18
Cc1nc(C(F)(F)F)ccc1C(=O)N1CCC(C)(C(=O)O)C1 (stereo not drawn)	1	-1%	0%	-1%	4	20
O=C(CC1C(=O)NCCN1Cc1ccccc1C(F)(F)F)NC1CCCCC1 (stereo not drawn)	-21	-9%	-4%	-13%	-3	-23
CC(C)C[C@H]1COCCS(=O)(=O)N1Cc1cccc(F)c1	14	0%	?	-17%	16	12
C=CCN(c1ccccc1OC)S(=O)(=O)c1cccc(C(=O)NCc2cccs2)c1	?	0%	18µM*	15µM*	-7	-14
COc1ccc(NCc2nnc(SCC#N)n2-c2ccccc2OC)cc1	-18	?	16µM*	?	-7	-8
Cc1c(C(=O)NCc2ccc(OC(C)C)cc2)sc2ncnc(N(C)C3CCCCC3)c12	·	-30%	?	?	-10	·
CCC(C)NC(=O)C1c2ccccc2C(=O)N1Cc1ccc(F)cc1 (stereo not drawn)	0	·	2%	-2%	3	-5
Cc1ccccc1CC1(CO)CCCN(C(=O)Cc2c(F)ccc(F)c2F)C1 (stereo not drawn)	-12	0%	?	16µM*	6	-8
CCOc1ccc(CNC(=O)C2=Cc3cccc(OC)c3OC2)cc1	·	-4%	?	?	4	·
